This is an account of results in PubChem BioAssay (EPA / NIEHS).

Results filed as inconclusive are left out. Activity calls are given as the source filed them. The calls were made as follows: active = hit-call score of the fitted dose curve at least 0.9, where 1 is the maximum; inconclusive = response in the unintended direction; inactive = score below 0.9.

Sequence of Steroid hormone receptor ERR1 (Homo sapiens) (P11474 whole entry, looked up): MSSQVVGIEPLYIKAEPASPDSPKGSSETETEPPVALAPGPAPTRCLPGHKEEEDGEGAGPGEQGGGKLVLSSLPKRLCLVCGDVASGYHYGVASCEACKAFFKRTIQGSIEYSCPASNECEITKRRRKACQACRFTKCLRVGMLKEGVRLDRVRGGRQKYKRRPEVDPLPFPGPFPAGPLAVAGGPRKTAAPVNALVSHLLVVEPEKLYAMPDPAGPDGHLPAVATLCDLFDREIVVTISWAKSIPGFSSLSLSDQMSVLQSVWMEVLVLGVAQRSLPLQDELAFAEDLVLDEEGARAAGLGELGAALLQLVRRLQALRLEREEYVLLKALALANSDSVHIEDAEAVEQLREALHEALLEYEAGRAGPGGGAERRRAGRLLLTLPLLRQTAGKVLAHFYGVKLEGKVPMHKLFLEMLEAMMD

The assay addresses Steroid hormone receptor ERR1 (Homo sapiens) (UniProt P11474). Nature of the assay: ATG_ERRa_TRANS: Attagene TRANS-FACTORIAL HepG2 Assay for human Estrogen-Related Receptor alpha (ERRa) (AID 2282971). The settings on record: HepG2 Attagene TRANS reporter, ERRa transactivation. How it is done:
ATG_TRANS is a cell-based, multiplexed-readout assay that uses HepG2, a human liver cell line, with measurements taken at 24 hours after chemical dosing in a 24-well plate.ATG_ERRa_TRANS is one of 30 assay component(s) measured or calculated from the ATG_TRANS assay. It is designed to make measurements of mRNA induction, a form of inducible reporter, as detected with fluorescence intensity signals by Reverse transcription polymerase chain reaction (RT-PCR) and Capillary electrophoresis technology.Data from the assay component ATG_ERRa_TRANS was analyzed into 1 assay endpoint. This assay endpoint, ATG_ERRa_TRANS, was analyzed in the positive analysis fitting direction relative to DMSO as the negative control and baseline of activity. Using a type of inducible reporter, measures of mRNA for gain-of-signal activity can be used to understand the reporter gene at the transcription factor-level as they relate to the gene ESRRA. Furthermore, this assay endpoint can be referred to as a primary readout, because this assay has produced multiple assay endpoints where this one serves a reporter gene function. To generalize the intended target to other relatable targets, this assay endpoint is annotated to the nuclear receptor intended target family, where the subfamily is steroidal.
Human liver HepG2 cells are transiently transfected with multiple reporter transcription units (MRTUs) in 6-well plates using FuGene 6 reagent (Roche; 3 ml FuGene/1 mg DNA). The MRTU constructs are regulated by a cis-regulating element (promoter). […] A major difference between the CIS and TRANS system is that in CIS activities of endogenous TFs are measured, whereas the TRANS assay evaluates changes in activities of exogenous, chimeric NR-Gal4 proteins. […] At the end of 24 hour incubation, total RNA was isolated using TriZol reagent (Invitrogen). The isolated RNA is then reverse-transcribed using oligo(dT) primer and Mo-MLV reverse transcriptase (Invitrogen) with DNAse I (Ambion) treatment for 30 min. The one-tenth of the produced cDNA was amplified by PCR using Taq DNA polymerase (Invitrogen) and two reporter sequence-specific primers. The PCR products were fluorescently labeled by primer extension with 6-arboxyfluorescein (6-FAM) 5'-labeled reporter sequence-specific primer (2 min at 95 C, 20 s at 68 C and 10 min at 72 C) and these products were digested with 5U of HpaI (New England Biolabs) for 2h at 37 C. The fragments were purified using Qiaquick PCR columns (Qiagen), analyzed on an ABI 3130xL genetic analyzer (Applied Biosystems) with peak positions identified by using a set of X-rhodamine (ROX)-labeled MapMarker1000 molecular weight standards (BioVentures). The raw capillary electrophoresis data was processed using Attagraph software (Attagene).
Regarding `NNS(=O)(=O)c1ccc(Oc2ccc(S(=O)(=O)NN)cc2)cc1`, the call was inactive.
The same measure for `CCCCCCOC(=O)CCCCC(=O)OCCCCCC`: “inactive”.
Turning to `C=CCCCCCCCCOC(C)=O`, the result was inactive.
The value for `CCCCC1CCC(=O)O1` (stereo not given) was “inactive”.
The value for `C=C(C)OC(C)=O` was “inactive”; that for `C1CCSC1` was “inactive”; that for `CCCCCCOc1ccc(N)cc1` was “inactive”.
For `CCC(=O)C1CC(C(C)C)CC=C1C` (stereo not given), the call was inactive.
In the case of `CC(C)c1ccc2ncccc2c1`, the result was inactive.
The value for `CC(C)CCOCc1ccccc1` was “inactive”; that for `CC1(C)[C@@H]2CC[C@@]1(C)C(=O)C2` was “inactive”; that for `C=C(C)C(=O)OCCCCCCCCCCCC` was “inactive”.
Turning to `CCOC(=O)c1ccc(C)cc1`, the compound was classed as inactive.
The same measure for `CC(C)(C)C1CCC(=O)CC1`: “inactive”; for `CC(C)(O)Cc1ccccc1`: “inactive”.
The same measure for `Fc1ccc(Br)cc1`: “inactive”; for `CCOC(=O)/C=C\C(=O)OCC`: “inactive”; for `CC1C(C)(C)C2=C(C(=O)CCC2)C1(C)C` (stereo not given): “inactive”.
The same measure for `CC(C)(CO)COC(=O)C(C)(C)CO`: “inactive”; for `Cc1ccc(S(=O)(=O)N=C=O)cc1`: “inactive”; for `CCC[Si](OC)(OC)OC`: “inactive”.
Take `COC(=O)CC(C)CCC=C(C)C` (stereo not given): the compound was classed as inactive.
The value for `COC(OC)(C(=O)c1ccccc1)c1ccccc1` was “inactive”; that for `CCN(CC)c1cccc(C)c1` was “inactive”.
The same measure for `C=C(C)C1CC=C(C)C(OC(C)=O)C1` (stereo not given): “inactive”.
The value for `c1ccc2cnccc2c1` was “inactive”.
For `COc1nccnc1CC(C)C`, the compound was called inactive.
The same measure for `CC1=CP(=O)(c2ccccc2)CC1` (stereo not given): “inactive”; for `CCCCCCCC(=O)OCC`: “inactive”; for `CC/C=C\CCOC(=O)c1ccccc1O`: “inactive”.
The value for `CC1=CC(C)C(C=O)CC1` (stereo not given) was “inactive”.
The value for `CC(=O)OC1CCCCC1` was “inactive”; that for `C=C(C)C(=O)OCCOC(=O)C(=C)C` was “inactive”.
Turning to `CCOC(=O)C1=NN(c2ccc(Cl)cc2Cl)C(C)(C(=O)OCC)C1` (stereo not given), the result was inactive.
As for `O=C(Cl)c1c(Cl)c(Cl)c(C(=O)Cl)c(Cl)c1Cl`, the compound was called inactive.
The same measure for `C=CC(=O)OCCCCCCOC(=O)C=C`: “inactive”; for `Cn1ccnc1`: “inactive”.
Take `C=CC(=O)OCCCCCCCCCC`: the result was inactive.
The same measure for `COC(=O)c1ccc(C(=O)OC)c(C(=O)OC)c1`: “inactive”; for `O=C(O)c1cc(O)c2ccccc2c1O`: “inactive”.
